From PubChem BioAssay (NCI) come the findings set out here.

This is part of a sample that, as a whole, favours compounds with a hit. Of some 83,000 tested, about 20% had one in any assay.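 Treatment: one concentration, 48 hours, 96-well format. Scoring: percent growth, with anything below 10 considered active.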 A number with no mark means an inactive call. Active and inactive are the calls of the source.

Among the test systems are OVCAR-8 ovarian; OVCAR-5 ovarian; OVCAR-4 ovarian; SK-OV-3 ovarian; IGROV1 ovarian; OVCAR-3 ovarian; HS 578T breast; NCI/ADR-RES ovarian; T-47D breast; BT-549 breast; MDA-MB-435 melanoma; SW-620 colon; MCF7 breast; HCT-116 colon; HCC-2998 colon; KM12 colon; RPMI-8226 leukemia.
What all share (assay): NCI-60 one-dose screen, 48 h (100 = growth as untreated, 0 = no growth, -100 = all killed)
What all share (details): 10 µM unless noted

Regarding `COC(=O)c1sccc1-c1cc(O)c(C(=O)Nc2ccccc2)s1`, the growth was 101% in the experiment with OVCAR-8 ovarian; 117% in the experiment on OVCAR-5 ovarian; 89.7% in the experiment with OVCAR-4 ovarian; 78.3% in the experiment on SK-OV-3 ovarian; 95% with IGROV1 ovarian; 96.2% with OVCAR-3 ovarian. Besides, the growth in the experiment on HS 578T breast is 103%; in the experiment with NCI/ADR-RES ovarian it was 93.2%; with T-47D breast, 67.5%; in the experiment on BT-549 breast, 116%; with MDA-MB-435 melanoma, 102%; in the experiment with SW-620 colon, 109%. Moreover, the growth is 82% in the experiment with MCF7 breast, 94.6% in the experiment with HCT-116 colon, 109% in the experiment with HCC-2998 colon and 87% in the experiment on KM12 colon.
Take `CC1(C)CC[C@]2(CO)CC[C@]3(C)[C@](O)([C@H](O)C[C@@H]4[C@@]5(C)CCCNC(C)(C)[C@@H]5CC[C@]43C)[C@@H]2C1`: the growth is 74.4% in the experiment with RPMI-8226 leukemia; 101% in the experiment with OVCAR-8 ovarian; 106% in the experiment on OVCAR-5 ovarian; 96.2% in the experiment with OVCAR-4 ovarian; 98.2% in the experiment with SK-OV-3 ovarian; 102% with IGROV1 ovarian. In addition, the growth in the experiment on OVCAR-3 ovarian is 101%; in the experiment with HS 578T breast it was 98.9%; with NCI/ADR-RES ovarian it was 100%; with T-47D breast, 84.3%; with BT-549 breast, 98.8%; with MDA-MB-435 melanoma it was 93.2%. In addition, the growth was 99.6% in the experiment on SW-620 colon; 91.7% in the experiment with MCF7 breast; 71.3% in the experiment on HCT-116 colon; 58.4% in the experiment with HCC-2998 colon; 95% in the experiment with KM12 colon.
For `COc1ccc(-c2nc3c(c(-c4ccc(Cl)cc4)nn3-c3ccccc3)c(-c3ccccc3)c2C#N)cc1`, the growth is 106% in the experiment on RPMI-8226 leukemia; 100% with OVCAR-8 ovarian; 103% in the experiment on OVCAR-5 ovarian; 116% in the experiment with OVCAR-4 ovarian; 122% in the experiment with SK-OV-3 ovarian; 111% in the experiment with IGROV1 ovarian. The growth in the experiment with OVCAR-3 ovarian was 111%; with HS 578T breast, 114%; with NCI/ADR-RES ovarian, 108%; in the experiment on T-47D breast, 94.3%; with BT-549 breast, 106%; in the experiment with MDA-MB-435 melanoma it was 105%. Further, the growth with SW-620 colon is 104%; in the experiment on MCF7 breast, 96%; in the experiment with HCT-116 colon, 101%; in the experiment on HCC-2998 colon, 115%; with KM12 colon it was 98.5%.
Turning to `Cc1cc(=O)oc2cc(Oc3nc(Br)cn4c(Br)cnc34)ccc12`, the growth in the experiment with OVCAR-8 ovarian is 64.7%; in the experiment with OVCAR-5 ovarian, 101%; in the experiment with OVCAR-4 ovarian, 45.5%; in the experiment with SK-OV-3 ovarian it was 85.5%; in the experiment on IGROV1 ovarian, 77.4%; in the experiment with OVCAR-3 ovarian, 56.7%. Besides, the growth with HS 578T breast is 69.9%; in the experiment on NCI/ADR-RES ovarian, 57.5%; in the experiment on BT-549 breast it was 92.2%; in the experiment with MDA-MB-435 melanoma it was 87.2%; in the experiment on SW-620 colon, 116%; in the experiment with MCF7 breast it was 22.2%. Also, the growth was 55.5% with HCT-116 colon, 105% in the experiment with HCC-2998 colon and 78.9% in the experiment with KM12 colon.
Take `Cc1nc2sc(C(=O)Nc3cccc(Cl)c3C)c(N)c2cc1C(=O)/C=C/c1ccccc1`: the growth is -12.5% (active) in the experiment with OVCAR-8 ovarian; 8.98% (active) with OVCAR-5 ovarian; 35.5% in the experiment with OVCAR-4 ovarian; 28.8% with SK-OV-3 ovarian; -11.8% (active) in the experiment with IGROV1 ovarian; -76.6% (active) in the experiment with OVCAR-3 ovarian. The growth is 6.35% (active) in the experiment with HS 578T breast; -4.7% (active) with NCI/ADR-RES ovarian; 21.2% with T-47D breast; -35.7% (active) with BT-549 breast; -21.8% (active) in the experiment with SW-620 colon; 3% (active) in the experiment on MCF7 breast. Moreover, the growth with HCT-116 colon is -35.6% (active); with HCC-2998 colon, -83.2% (active); with KM12 colon, -16.7% (active).
`COC(=O)[C@@]1(C)CC[C@]2(C)CC[C@]3(C)C4=CC=C5C(=CC(=O)C(O)=C5C)[C@]4(C)[C@@H](O)C[C@@]3(C)[C@@H]2C1`: the growth was 3.73% (active) with RPMI-8226 leukemia; 4.47% (active) in the experiment on OVCAR-8 ovarian; 66.7% with OVCAR-5 ovarian; 34% in the experiment with OVCAR-4 ovarian; 82.4% with SK-OV-3 ovarian; -46.8% (active) with IGROV1 ovarian. For the same compound, the growth was -16.6% (active) in the experiment with OVCAR-3 ovarian; 27.4% in the experiment on HS 578T breast; 49% in the experiment with NCI/ADR-RES ovarian; 35.5% with BT-549 breast; 15.9% in the experiment with MDA-MB-435 melanoma; -10.4% (active) in the experiment on SW-620 colon. In addition, the growth was 17.6% in the experiment on MCF7 breast, 0.149% (active) in the experiment on HCT-116 colon, 37.7% in the experiment with HCC-2998 colon and 77.6% with KM12 colon.
Take `O=CN1N=C(c2cccc(Nc3ccnc4cc(Cl)ccc34)c2)CC1c1ccc(Cl)cc1` (stereo unspecified): the growth is 32.9% in the experiment with RPMI-8226 leukemia; 43.7% in the experiment on OVCAR-8 ovarian; 58.7% in the experiment on OVCAR-5 ovarian; 57.5% with OVCAR-4 ovarian; 24.1% with SK-OV-3 ovarian; 38.7% in the experiment with IGROV1 ovarian. Also, the growth in the experiment with OVCAR-3 ovarian was -17% (active); in the experiment on HS 578T breast, 1.82% (active); with NCI/ADR-RES ovarian, 5.69% (active); in the experiment with T-47D breast it was 43.3%; with BT-549 breast, 8.58% (active); in the experiment on MDA-MB-435 melanoma it was -38.3% (active). Moreover, the growth in the experiment on SW-620 colon is 23.4%; with MCF7 breast, 14.6%; with HCT-116 colon, 1% (active); with HCC-2998 colon, 44.3%; in the experiment on KM12 colon it was 28.1%.
Consider `Cn1c(=O)c2[nH]c(SC/C(=N/O)c3ccc(Br)cc3)nc2n(C)c1=O`, for which the growth in the experiment with RPMI-8226 leukemia is 59.4%; in the experiment on OVCAR-8 ovarian it was 26.5%; in the experiment with OVCAR-5 ovarian, 54.8%; in the experiment on OVCAR-4 ovarian, 7.77% (active); in the experiment on SK-OV-3 ovarian it was -33.3% (active); with IGROV1 ovarian it was 20.1%. In addition, the growth in the experiment with OVCAR-3 ovarian is 11.8%; in the experiment on HS 578T breast, 31.8%; in the experiment on NCI/ADR-RES ovarian, 37.1%; with T-47D breast, 23.1%; in the experiment on BT-549 breast, 28.3%; in the experiment with MDA-MB-435 melanoma it was 52%. Also, the growth in the experiment on SW-620 colon was 92.7%; in the experiment with MCF7 breast, 69.1%; in the experiment with HCT-116 colon, 28.3%; with HCC-2998 colon, 16.8%; in the experiment on KM12 colon, 56.9%.
For the compound `O=C(Cc1ccc(/C=C/C(=O)c2ncc[nH]2)cc1)Nc1cc(F)c(F)c(F)c1`, the growth in the experiment with RPMI-8226 leukemia is 0.541% (active); in the experiment with OVCAR-8 ovarian it was 41.7%; with OVCAR-5 ovarian it was 80.7%; in the experiment with OVCAR-4 ovarian, 72.7%; with SK-OV-3 ovarian, 103%; in the experiment on IGROV1 ovarian, 55.8%. Further, the growth in the experiment with OVCAR-3 ovarian was 3.93% (active); in the experiment on HS 578T breast it was 37%; with NCI/ADR-RES ovarian, 66.5%; in the experiment on T-47D breast, 49.9%; in the experiment with BT-549 breast, 66.7%; in the experiment on SW-620 colon, 13.1%. Moreover, the growth in the experiment with MCF7 breast was 10.4%; in the experiment on HCT-116 colon, 15.8%; in the experiment with HCC-2998 colon, 75.2%; in the experiment on KM12 colon, 24.7%.
